This is part of a sample that, as a whole, favours compounds with a hit. Of some 79,000 tested, about 15% had one in any assay. A number with no mark means an inactive call. Activity calls are given as the source filed them. Cut-off read from the data, not from the text of the source: active = growth inhibition above about 70%; inactive = the rest.

Results on six compounds are retold here after PubChem BioAssay (NCI).

A short description of experiment [1]: NCI Yeast Anticancer Drug Screen. Data for the rad50 strain (AID 155).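 Note: 0% = growth of vehicle-only cultures of the same strain.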 As to conditions: S. cerevisiae rad50 strain growth inhibition, stronger effect = higher value. The method, boiled down:
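Readout: growth inhibition relative to vehicle-treated cultures. Compound exposure was carried out in a genetically defined yeast strain deficient in DNA damage repair.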

Experiment [2] in a line: NCI Yeast Anticancer Drug Screen. Data for the mec2-1 strain (AID 157). To be noted: S. cerevisiae mec2-1 strain, stronger effect = higher value. The method, boiled down: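 Mutant yeast (mec2-1) grown with compound; growth inhibition relative to vehicle control reported.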
Experiment [3] is described as follows: NCI Yeast Anticancer Drug Screen. Data for the sgs1 mgt1 strain (AID 161).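 Note: 0% = growth of cultures given vehicle only.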 As to conditions: S. cerevisiae sgs1 mgt1 strain, stronger effect = higher value. An outline of the steps: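 Growth of a repair-deficient yeast mutant was monitored after compound treatment and expressed as inhibition relative to vehicle-treated cultures.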
A short description of experiment [4]: NCI Yeast Anticancer Drug Screen. Data for the cln2 rad14 strain (AID 165).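 Note: 0% = growth equal to vehicle treated cultures.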 As to conditions: S. cerevisiae cln2 rad14 strain, stronger effect = higher value. An outline of the steps: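 Readout is yeast growth inhibition versus vehicle-treated controls, using a strain with cln2 and rad14 alterations exposed to compound.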
A short description of experiment [5]: NCI Yeast Anticancer Drug Screen. Data for the bub3 strain (AID 167). As to conditions: S. cerevisiae bub3 mutant strain, stronger effect = higher value. An outline of the steps:
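Readout: yeast growth inhibition, expressed relative to vehicle-only wells. The test organism is a mutant strain from a panel with lesions in DNA repair or checkpoint genes.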

The nature of experiment [6]: NCI Yeast Anticancer Drug Screen. Data for the mlh1 rad18 strain (AID 175). To be noted: S. cerevisiae mlh1 rad18 strain growth inhibition, stronger effect = higher value. The method, boiled down: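 Genetically defined yeast (DNA repair-deficient) exposed to compounds; growth inhibition determined relative to vehicle.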
[7] abbreviates: at 5.0 µM (retest, dose inferred, filed as 0.5).
Where [8] appears, read: at 50.0 µM (retest, dose inferred, filed as 5.0).

Consider `CCN(CC)CCCC(C)Nc1cc(F)cc2cccnc12` (stereo not drawn), for which the growth inhibition in experiment [1] (setting [7]) is 10%; in experiment [1] (setting [8]), 81% (active); in experiment [1] (at 50.0 µM), 93.2% (active); in experiment [2] (setting [7]) it was 4%; in experiment [2] (setting [8]) it was 31%; in experiment [2] (at 50.0 µM), 63.2%. In addition, the growth inhibition is 28% in experiment [3] (setting [7]); 75% (active) in experiment [3] (setting [8]); 88.8% (active) in experiment [3] (at 50.0 µM); 10% in experiment [4] (setting [7]); 30% in experiment [4] (setting [8]); 44.9% in experiment [4] (at 50.0 µM). Also, the growth inhibition is 15% in experiment [5] (setting [7]); 41% in experiment [5] (setting [8]); 88.3% (active) in experiment [5] (at 50.0 µM); 20% in experiment [6] (setting [7]); 69% in experiment [6] (setting [8]); 85.9% (active) in experiment [6] (at 50.0 µM).
Regarding `CC1(C)CC(=O)C(CC2C(=O)c3ccccc3C2=O)C(=O)C1C(=O)C(=O)Nc1cccc2ccc(O)cc12` (stereo not drawn), the growth inhibition was 28% in experiment [1] (setting [7]); 48% in experiment [1] (setting [8]); 7.85% in experiment [1] (at 50.0 µM); 25% in experiment [2] (setting [7]); 23% in experiment [2] (setting [8]); -13.3% in experiment [2] (at 50.0 µM). Further, the growth inhibition was 10% in experiment [3] (setting [7]); 39% in experiment [3] (setting [8]); -8.6% in experiment [3] (at 50.0 µM); 22% in experiment [4] (setting [7]); 39% in experiment [4] (setting [8]); -7.7% in experiment [4] (at 50.0 µM). For the same compound, the growth inhibition is 30% in experiment [5] (setting [7]); 36% in experiment [5] (setting [8]); -31.9% in experiment [5] (at 50.0 µM); 32% in experiment [6] (setting [7]); 52% in experiment [6] (setting [8]); -30.2% in experiment [6] (at 50.0 µM).
In the case of `CCOC(=O)c1ccc(O)c(OC)c1`, the growth inhibition in experiment [1] (setting [7]) was -2%; in experiment [1] (setting [8]), 10%; in experiment [1] (at 50.0 µM) it was 2%; in experiment [2] (setting [7]), 7%; in experiment [2] (setting [8]) it was 3%; in experiment [2] (at 50.0 µM), 1.5%. The growth inhibition in experiment [3] (setting [7]) is 3%; in experiment [3] (setting [8]) it was 2%; in experiment [3] (at 50.0 µM) it was -18.6%; in experiment [4] (setting [7]), -5%; in experiment [4] (setting [8]), 5%; in experiment [4] (at 50.0 µM) it was -13.8%. The growth inhibition in experiment [5] (setting [7]) was 61%; in experiment [5] (setting [8]) it was 93% (active); in experiment [5] (at 50.0 µM) it was 90.2% (active); in experiment [6] (setting [7]), -3%; in experiment [6] (setting [8]), 0%; in experiment [6] (at 50.0 µM) it was -7.1%.
For the compound `CCCCCCCCCN1CCNC1=S`, the growth inhibition in experiment [1] (setting [7]) was -5%; in experiment [1] (setting [8]), 63%; in experiment [1] (at 50.0 µM), 38.9%; in experiment [2] (setting [7]), -7%; in experiment [2] (setting [8]), 30%; in experiment [2] (at 50.0 µM) it was -10.4%. The growth inhibition was 6% in experiment [3] (setting [7]); 60% in experiment [3] (setting [8]); 71% (active) in experiment [3] (at 50.0 µM); -18% in experiment [4] (setting [7]); 40% in experiment [4] (setting [8]); 0.9% in experiment [4] (at 50.0 µM). Further, the growth inhibition was 34% in experiment [5] (setting [7]); 80% (active) in experiment [5] (setting [8]); 54.3% in experiment [5] (at 50.0 µM); 0% in experiment [6] (setting [7]); 61% in experiment [6] (setting [8]); 49.5% in experiment [6] (at 50.0 µM).
Take `CC/C(=N\O)c1ccc2cc(Br)c3ccccc3c2c1`: the growth inhibition in experiment [1] (setting [7]) is 5%; in experiment [1] (setting [8]), 89% (active); in experiment [1] (at 50.0 µM), 98.7% (active); in experiment [2] (setting [7]) it was -2%; in experiment [2] (setting [8]), 89% (active); in experiment [2] (at 50.0 µM) it was 98.9% (active). The growth inhibition was 10% in experiment [3] (setting [7]); 88% (active) in experiment [3] (setting [8]); 98.7% (active) in experiment [3] (at 50.0 µM); -10% in experiment [4] (setting [7]); 84% (active) in experiment [4] (setting [8]); 96.8% (active) in experiment [4] (at 50.0 µM). Besides, the growth inhibition in experiment [5] (setting [7]) is -4%; in experiment [5] (setting [8]), 87% (active); in experiment [5] (at 50.0 µM), 98.8% (active); in experiment [6] (setting [7]) it was 5%; in experiment [6] (setting [8]), 88% (active); in experiment [6] (at 50.0 µM), 98.6% (active).
Regarding `O=c1nc(N2CCCC2)nc(N2CCCC2)s1`, the growth inhibition in experiment [1] (setting [7]) is -16%; in experiment [1] (setting [8]) it was -8%; in experiment [1] (at 50.0 µM), -11.4%; in experiment [2] (setting [7]), 4%; in experiment [2] (setting [8]), -14%; in experiment [2] (at 50.0 µM), 0.8%. Moreover, the growth inhibition in experiment [3] (setting [7]) was -1%; in experiment [3] (setting [8]) it was -11%; in experiment [3] (at 50.0 µM), -9.25%; in experiment [4] (setting [7]), 14%; in experiment [4] (setting [8]) it was -5%; in experiment [4] (at 50.0 µM) it was -38.6%. For the same compound, the growth inhibition is -7% in experiment [5] (setting [7]); -10% in experiment [5] (setting [8]); -4.15% in experiment [5] (at 50.0 µM); 14% in experiment [6] (setting [7]); -1% in experiment [6] (setting [8]); 7.45% in experiment [6] (at 50.0 µM).
